In PubChem BioAssay (Tox21) one finds Potency data, which are given here for 40 compounds.

Inconclusive results are not listed. Where a call stands in place of a potency, no number is given. The source made the active and inactive calls. The call rests on the fitted dose curve; in most records, active means well fitted cell-killing curve with a large enough effect in the repeat runs; inconclusive means weak or mixed curves, or effect the other way; inactive means no such curve, though single readings can be large or run the other way.
Potency means the concentration at half of the fitted maximal effect.

The nature of this test: Caspase-3/7 induction in CHO-K1 cells by small molecules, qHTS cell viability counter screen (AID 1346979). Further: nearly all actives have a fitted effect of over 35% in size. To be noted: CellTiter-Fluor fluorescence, 17 h; series mostly up to 92.4 µM. The text has this:
National Center for Advancing Translational Sciences [NCATS]
NIH Chemical Genomics Center [NCGC]
U.S. Environmental Protection Agency [EPA]
National Institutes of Environmental Health Sciences [NIEHS]
National Toxicology Program [NTP]
U.S. Food and Drug Administration [FDA]
Apoptosis is a process of programmed cell death and plays a central role in the development of multicellular organisms. It is a highly regulated process and induces cell death by activating caspases, which are the members of cysteine aspartic acid-specific protease (caspase) family. Caspases involved in apoptosis are classified by their mechanism of action as initiator caspases (caspase-2, -8, -9 and -10) and executioner caspases (caspase-3, -6, and -7). Inhibition of apoptosis results in number of cancers, autoimmune diseases, inflammatory diseases and viral infection. To identify small molecule compounds that induce apoptosis, a homogeneous, luminescent Caspase-Glo 3/7 assay was used. Wild type CHO-K1 cells were used to screen Tox21 libraries for identifying caspase-3/7 activity inducers. Also cytotoxicity of the compounds was tested in parallel by measuring the cell viability using CellTiter-Fluor assay system in the same wells.
Tox21 Assay Protocol Summary:
CHO-K1 cells were dispensed at 1,500 per well in 5uL of culture medium into white solid bottom 1536-well plates (Corning Life Sciences, Corning, NY) using a Multidrop Combi (Thermo Scientific, Waltham, MA) dispenser. The assay plates were incubated at 37 C and 5% CO2 for 5hr, and then 23nL of compounds dissolved in DMSO and positive control were transferred using a Pintool station (Wako, San Diego, CA). The assay plates were incubated at 37C and 5% CO2 for 17hr. For cytotoxicity read, after 16hr incubation at 37C, 1uL CellTiter-Fluor reagent (Promega Corporation, Madison, WI) was added to each well of the assay plates using Flying Reagent Dispenser (FRD, Aurora Discovery, San Diego, CA). After 1hr incubation at 37C and 5% CO2, the fluorescence signal was quantified using a ViewLux plate reader (PerkinElmer, Shelton, CT).
In the case of `SCCSCCS`, the Potency entry was “inactive”.

As for `CN(C)CCCNCCC#N`, the Potency result was “inactive”.

Consider `CCCCCCCCCCCCCCCCCCN(C)C`, for which the Potency entry was “inactive”.

As to `CCNC(=O)/C=C/c1cccc(Br)c1`, the Potency entry was “inactive”.

For the compound `CC(=O)N(CC(O)CO)c1c(I)c(C(=O)NCC(O)CO)c(I)c(C(=O)NCC(O)CO)c1I` (stereo not given), the Potency entry is “inactive”.

Turning to `Cc1cc(O)c2c(c1)C(=O)c1cccc(O)c1C2=O`, the Potency was 29.9 µM (active).

Consider `CC(=O)c1ccc(OCC(=O)N2CCCCC2)cc1`, for which the Potency result was “inactive”.

As to `CC(C)(C)NCCO`, the Potency entry is “inactive”.

For the compound `CCCCC(CC)CNC(=O)CC(C)OC(=O)CCC(=O)O` (stereo not given), the Potency entry is “inactive”.

Take `c1ccccc1`: the Potency result is “inactive”.

`O=C(O)c1ccccc1C(=O)OCc1ccccc1`: the Potency entry is “inactive”.

As for `CC1=CC[C@H](CC=O)C1(C)C`, the Potency entry is “inactive”.

Take `CCCCOC(=O)C(C)OC(=O)CCC` (stereo not given): the Potency result was “inactive”.

On to `CC(=O)OC[C@H]1O[C@@H](OC(C)=O)[C@H](OC(C)=O)[C@@H]1OC(C)=O`, for which the Potency entry is “inactive”.

Consider `CCS(=O)(=O)CCn1c([N+](=O)[O-])cnc1C`, for which the Potency entry was “inactive”.

Take `NC(=O)C1(N2CCCCC2)CCN(CCCC(=O)c2ccc(F)cc2)CC1`: the Potency result was “inactive”.

For the compound `Nc1ccc(S(=O)(=O)NC(=O)c2ccccc2)cc1`, the Potency result was “inactive”.

Consider `C[C@H](CCC(=O)O)[C@H]1CC[C@H]2[C@@H]3[C@H](O)C[C@@H]4C[C@H](O)CC[C@]4(C)[C@H]3C[C@H](O)[C@]12C`, for which the Potency entry is “inactive”.

With `COc1ccc(OC)c(NC(=O)CC(C)=O)c1`, the Potency result was “inactive”.

For `CC(=O)OC(C)c1ccccc1` (stereo not given), the Potency entry is “inactive”.

In the case of `CCCCC(CC)C(=O)OC(C)C` (stereo not given), the Potency entry is “inactive”.

On to `O=P(O)(O)OCC(O)CO` (stereo not given), for which the Potency entry is “inactive”.

For the compound `C[CH2][Ge]([Cl])([CH2]C)[CH2]C`, the Potency result was “inactive”.

Turning to `COCC(=O)Nc1c(I)c(C(=O)NCC(O)CO)c(I)c(C(=O)N(C)CC(O)CO)c1I` (stereo not given), the Potency entry was “inactive”.

`C=CCOc1cc(Cl)ccc1C(=O)NCCN(CC)CC`: the Potency entry is “inactive”.

`CC(C)CCCCCCOC(=O)C1CCCCC1C(=O)OCCCCCCC(C)C` (stereo not given): the Potency result is “inactive”.

As to `C[Si]1(C)N[Si](C)(C)N[Si](C)(C)N1`, the Potency result is “inactive”.

In the case of `CO/N=C(/C(=O)N[C@@H]1C(=O)N2C(C(=O)O)=C(Cn3nnc(C)n3)CS[C@H]12)c1csc(N)n1`, the Potency entry was “inactive”.

Regarding `CC(=O)c1ccc2c(c1)CCCC2`, the Potency entry is “inactive”.

Take `N#CCCOCCOCCC#N`: the Potency entry is “inactive”.

For `Nc1nc(=O)n([C@@H]2O[C@H](CO)[C@@H](O)[C@@H]2F)cc1I`, the Potency result was “inactive”.

Regarding `OCCCCCCCl`, the Potency entry was “inactive”.

In the case of `C[C@@H]1C[C@H]2[C@@H]3C[C@H](F)C4=CC(=O)C=C[C@]4(C)[C@@]3(F)[C@@H](O)C[C@]2(C)[C@@]1(O)C(=O)CO`, the Potency result was “inactive”.

On to `CC(=O)N1CCN(c2ccc(O)cc2)CC1`, for which the Potency result is “inactive”.

Regarding `C=C(C)C(=O)OCCCCCCOC(=O)C(=C)C`, the Potency entry is “inactive”.

As for `CCCCCCCC/C=C\CCCCCCCC(=O)OC[C@@H](O)[C@H]1OC[C@H](O)[C@H]1O`, the Potency result is “inactive”.

Turning to `CCCCC(CC)COC(=O)c1ccccc1` (stereo not given), the Potency entry is “inactive”.

In the case of `Cc1ccccc1N1CCN(CCc2nnc3n2CCCC3)CC1`, the Potency result is “inactive”.

As for `CCCCCCCCCOCC1CO1` (stereo not given), the Potency entry was “inactive”.

For `CCC(CO)CO`, the Potency result was “inactive”.
